The target of assay [1] is Lysine-specific demethylase 5B (Homo sapiens) (UniProt Q9UGL1). In words: Optimization screen for KDM5B Histone Demethylases FDH coupled qHTS against the LOPAC library (AID 1347166). Further: 0% is about no effect. In a few lines:
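KDM5BDeltaAP (200nM final) preincubated 10 min with compound, then 12.5uM H3K4Me3, 25uM a-ketoglutarate, ascorbate, Fe(II), NAD+ and FDH added; 50mM HEPES pH 7.5, 0.01% Tween-20. NADH fluorescence (340/450 nm) change over 30 min, room temperature.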

Assay [2] can be described thus: qHTS to identify inhibitors of the type 1 interferon - major histocompatibility complex class I in skeletal muscle: primary screen against the NCATS LOPAC collection (AID 1347405).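 Further: lytic HiBiT luminescence reporting HLA-B protein level.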 Further: potency means the concentration at half of the fitted maximal effect. In outline: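 Luminescence from HiBiT fused to endogenous HLA-B in CRISPR-engineered human myoblasts served as the read-out. Cells received 4.0 ng/ml IFN-beta plus compound (seven concentrations, 1:4.3 steps, highest 46 uM final) for 24 hrs before lytic detection.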
On the technique in general: Quantitative high-throughput screening tests each substance at several concentrations.

Assay [3] in a line: qHTS to identify inhibitors of the type 1 interferon - major histocompatibility complex class I in skeletal muscle: primary screen against the NCATS Pharmaceutical Collection (AID 1347407). Further: potency means the concentration at half of the fitted maximal effect. In a few lines: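 Luminescence from HiBiT-tagged endogenous HLA-B*08:01 served as the read-out of IFN-beta-induced MHC class I in CRISPR-engineered C25cl48 myoblasts. Cells received 4 ng/ml IFN-beta plus compound (high final 46 uM, […]) for 24 h.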

Assay [4] in a line: qHTS for inhibitors of adenylyl cyclases using a fission yeast platform: a pilot screen against the NCATS LOPAC library (AID 1347410).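 Further: plate controls were DMSO vehicle for no effect and DPI positive control for full effect.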 In outline:
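Fission yeast qHTS: CHP2027 cells (AC9-GNAS-PDE4D2, fbp1-GFP), 5x10^6 cells/mL working density, EMM + His/Lys/Ura; LOPAC at up to 57 µM final; 18 h dark, 30C; GFP by laser cytometry. DPI positive control, DMSO vehicle.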

Assay [5] addresses Protein phosphatase 1D (Homo sapiens) (UniProt O15297). Nature of the assay: RapidFire Mass Spectrometry qHTS Assay for Modulators of WT P53-Induced Phosphatase 1 (WIP1) (AID 1347424).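 Further: amount of dephosphorylated VEPPL-S-QETFS peptide product formed by WIP1; series mostly up to about 63 µM; plate controls were DMSO wells for no effect and GSK830371 inhibitor control at 10 µM for full effect.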 In a few lines:
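10 nM WIP1 preincubated with compounds 1 hr at room temperature in pH 7.5 Tris buffer with 30 mM MgCl2, 1 mM TCEP; 2 uM VEPPL-pS-QETFS phosphopeptide for 5 min, formic acid quench; dephosphorylated product quantified by RapidFire MS against labelled standard.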

Assay [6] shares this target. In words: Rhodamine-PBP qHTS Assay for Modulators of WT P53-Induced Phosphatase 1 (WIP1) (AID 1347425). Further: % of control where 0% means no effect. In outline: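 Read-out: Rhodamine-PBP fluorescence (ex 525/em 598 nm) for released Pi, read each minute for 11 min after adding 10 uM VEPPL-pS-QETFS; signal taken as f1 minus pre-substrate f0. Enzyme 5 nM WIP1 with 1 hr room-temperature compound preincubation.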
A short description of assay [7]: Validation qHTS assay for inhibitors of Activation Induced Cytidine Deaminase (AID): UDG Counterscreen signal (AID 1347427). Further: 0% is about no effect. In outline: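 Counterscreen read of UDG activity (2 U/mL, 4/3x) in the FRET deamination format with AID (1 uM, 4/3x), DJC20/DJC23 substrates (250 nM, 4x), 4 h at room temperature. NaOH stop, fluorescence at 560 ex/665 em.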
Assay [8] concerns the target Single-stranded DNA cytosine deaminase (Homo sapiens) (UniProt Q9GZX7). In words: Validation qHTS assay for inhibitors of Activation Induced Cytidine Deaminase (AID): AID signal (AID 1347429). Further: on the % scale 0 is the no-effect control and ±100 the full control effect. In a few lines:
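Fluorescence at 540 nm excitation and 590 nm emission reports ssDNA cytosine deamination by AID, with UDG in the same well. Compound-treated reactions ran 4 hr at room temperature with DJC20/DJC23 substrate, followed by 30 min NaOH treatment.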

The nature of assay [9]: Primary qHTS for inhibitors of La Crosse Virus (LACV) - induced cell death in SH-SY5Y cells (AID 1508616).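 Further: top concentration of the series differs between compounds; 0% = infected DMSO wells and 100% = uninfected DMSO wells; higher means more rescue of cells from virus-induced death.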 In outline: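 Protection against LACV-induced cell death is scored in SH-SY5Y cells exposed to compounds and virus (0.01 MOI) for 6 days. Data normalized to virus-infected DMSO wells and virus-free DMSO wells.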
In assay [10] the target is Calcium and integrin-binding protein 1 (Homo sapiens) (UniProt Q99828). Nature of the assay: Primary qHTS for Identification of Calcium Integrin Binding Protein 1 (CIB1) Competitor (AID 1508620).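 Further: GST tagged CIB1 binding a fluorescein labelled alphaIIb integrin peptide tracer; top concentration of the series differs between compounds; on the % scale 0 is the no-effect control and ±100 the full control effect.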 In outline:
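Fluorescence polarization competition: GST-tagged CIB1 (1 uM final) preincubated with compound 15 min at room temperature, then FITC-labelled alphaIIb peptide (100 nM final) added. After 15 min at room temperature, polarization read at Ex 480/Em 540.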

A short description of assay [11]: Counterscreen qHTS for small molecule stabilizers of the endoplasmic reticulum resident proteome: GLuc-NoTag assay (AID 1508627).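 Further: SH-SY5Y cells given compound then 100 nM thapsigargin to empty ER calcium; series mostly up to about 76 µM; 0% = thapsigargin alone and -100% = DMSO vehicle control.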 In a few lines:
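SH-SY5Y cells stably expressing constitutively secreted GLuc without SERCaMP tag, exposed to compound for 19 hr, then to 100 nM thapsigargin for 4 hr at 37C. Medium luciferase was read by coelenterazine luminescence without lysis.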
(In general: A counterscreen serves to expose hits that act by an unwanted route or on another target.)

Assay [12] can be described thus: Confirmatory qHTS for small molecule stabilizers of the endoplasmic reticulum resident proteome: Secreted ER Calcium Modulated Protein (SERCaMP) assay (AID 1508628). Further: series mostly up to about 76 µM; on the % scale 0 is the no-effect control and ±100 the full control effect; nearly all actives have a fitted effect of over 40% in size. In outline:
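SH-SY5Y cells stably expressing GLuc-SERCaMP, treated 16 h with compound (primary 1.53, 7.67, 38.3 uM; confirmation 11 concentrations, up to 76.6 uM), then 100 nM thapsigargin for 4 h. Secreted Gaussia luciferase in medium read by coelenterazine luminescence.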

The nature of assay [13]: Cell Viability qHTS for small molecule stabilizers of the endoplasmic reticulum resident proteome (AID 1508629).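 Further: human SH-SY5Y neuroblastoma cells carrying the GLuc-SERCaMP reporter; compound exposure about 46 h in total before the viability read; on the % scale 0 is the no-effect control and ±100 the full control effect.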 To be noted: cell viability counter-screen, 100 nM thapsigargin for final 4 h.
Assay [14] in a line: Primary qHTS for small molecule stabilizers of the endoplasmic reticulum resident proteome: Secreted ER Calcium Modulated Protein (SERCaMP) assay (AID 1508630). Further: potency means the concentration at half of the fitted maximal effect. In outline: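 GLuc-SERCaMP-expressing SH-SY5Y cells, pretreated 16 h with compound, are challenged with thapsigargin to empty ER calcium stores; after 4 h, coelenterazine is added directly to the medium and luminescence is imaged.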

Assay [15] is described as follows: qHTS to identify inhibitors of the type 1 interferon - major histocompatibility complex class I in skeletal muscle: primary screen against the NCATS Mechanism Interrogation Plate v5.0 (MIPE) Libary (AID 1347411). Further: nearly all actives have a fitted effect of over 65% in size. Further: potency means the concentration at half of the fitted maximal effect. In outline:
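Luminescence from HiBiT-tagged endogenous HLA-B*08:01 served as the MHC class I read-out. CRISPR-engineered C25cl48 human myoblasts received 4.0 ng/ml IFN-beta plus compound for 24 hrs, with an 11-point, 1:3 series topping at 46 uM final.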

The structures appear in SMILES notation. Values without a mark were called inactive. Inconclusive results are not listed. Activity calls are given as the source filed them. The call rests on the fitted dose curve; in most records, active means well fitted curve in the direction sought with a large enough effect; inconclusive means small, poorly fitted or top-dose-only effect, or another doubt; inactive means no such curve, though single readings can be large; an effect the other way counts as inactive or inconclusive.

From PubChem BioAssay (NCATS) come the findings set out here.

Chain of Single-stranded DNA cytosine deaminase (Homo sapiens) (Q9GZX7 whole entry, looked up): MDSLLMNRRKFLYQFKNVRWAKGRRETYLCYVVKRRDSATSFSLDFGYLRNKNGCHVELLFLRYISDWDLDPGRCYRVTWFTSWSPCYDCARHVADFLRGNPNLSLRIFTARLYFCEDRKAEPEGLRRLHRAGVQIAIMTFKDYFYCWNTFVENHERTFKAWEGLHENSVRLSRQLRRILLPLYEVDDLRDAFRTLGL
Chain of Protein phosphatase 1D (Homo sapiens) (O15297 whole entry, looked up): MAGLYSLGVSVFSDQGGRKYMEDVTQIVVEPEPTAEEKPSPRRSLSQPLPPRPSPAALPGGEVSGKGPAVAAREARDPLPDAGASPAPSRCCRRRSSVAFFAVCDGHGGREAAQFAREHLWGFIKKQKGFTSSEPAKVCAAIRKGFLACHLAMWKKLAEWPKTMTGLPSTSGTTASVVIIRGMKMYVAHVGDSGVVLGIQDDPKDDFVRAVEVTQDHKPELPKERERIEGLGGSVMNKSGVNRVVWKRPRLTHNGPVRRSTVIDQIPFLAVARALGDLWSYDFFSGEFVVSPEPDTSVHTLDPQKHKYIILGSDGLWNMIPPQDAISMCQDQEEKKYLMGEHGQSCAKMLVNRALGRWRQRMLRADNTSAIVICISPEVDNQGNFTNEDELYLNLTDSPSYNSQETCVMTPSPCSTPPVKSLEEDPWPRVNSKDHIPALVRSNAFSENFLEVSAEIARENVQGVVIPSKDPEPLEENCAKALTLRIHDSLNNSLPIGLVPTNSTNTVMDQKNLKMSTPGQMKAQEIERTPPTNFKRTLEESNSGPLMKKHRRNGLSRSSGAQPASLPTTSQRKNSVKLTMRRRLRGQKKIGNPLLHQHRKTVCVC
Chain of Calcium and integrin-binding protein 1 (Homo sapiens) (Q99828 whole entry, looked up): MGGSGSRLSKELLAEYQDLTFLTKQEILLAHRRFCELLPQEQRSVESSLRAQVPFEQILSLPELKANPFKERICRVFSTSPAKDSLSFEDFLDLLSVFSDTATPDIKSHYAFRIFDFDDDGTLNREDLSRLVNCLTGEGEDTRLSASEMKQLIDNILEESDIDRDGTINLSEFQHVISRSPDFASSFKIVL
Chain of Lysine-specific demethylase 5B (Homo sapiens) (Q9UGL1 whole entry, looked up): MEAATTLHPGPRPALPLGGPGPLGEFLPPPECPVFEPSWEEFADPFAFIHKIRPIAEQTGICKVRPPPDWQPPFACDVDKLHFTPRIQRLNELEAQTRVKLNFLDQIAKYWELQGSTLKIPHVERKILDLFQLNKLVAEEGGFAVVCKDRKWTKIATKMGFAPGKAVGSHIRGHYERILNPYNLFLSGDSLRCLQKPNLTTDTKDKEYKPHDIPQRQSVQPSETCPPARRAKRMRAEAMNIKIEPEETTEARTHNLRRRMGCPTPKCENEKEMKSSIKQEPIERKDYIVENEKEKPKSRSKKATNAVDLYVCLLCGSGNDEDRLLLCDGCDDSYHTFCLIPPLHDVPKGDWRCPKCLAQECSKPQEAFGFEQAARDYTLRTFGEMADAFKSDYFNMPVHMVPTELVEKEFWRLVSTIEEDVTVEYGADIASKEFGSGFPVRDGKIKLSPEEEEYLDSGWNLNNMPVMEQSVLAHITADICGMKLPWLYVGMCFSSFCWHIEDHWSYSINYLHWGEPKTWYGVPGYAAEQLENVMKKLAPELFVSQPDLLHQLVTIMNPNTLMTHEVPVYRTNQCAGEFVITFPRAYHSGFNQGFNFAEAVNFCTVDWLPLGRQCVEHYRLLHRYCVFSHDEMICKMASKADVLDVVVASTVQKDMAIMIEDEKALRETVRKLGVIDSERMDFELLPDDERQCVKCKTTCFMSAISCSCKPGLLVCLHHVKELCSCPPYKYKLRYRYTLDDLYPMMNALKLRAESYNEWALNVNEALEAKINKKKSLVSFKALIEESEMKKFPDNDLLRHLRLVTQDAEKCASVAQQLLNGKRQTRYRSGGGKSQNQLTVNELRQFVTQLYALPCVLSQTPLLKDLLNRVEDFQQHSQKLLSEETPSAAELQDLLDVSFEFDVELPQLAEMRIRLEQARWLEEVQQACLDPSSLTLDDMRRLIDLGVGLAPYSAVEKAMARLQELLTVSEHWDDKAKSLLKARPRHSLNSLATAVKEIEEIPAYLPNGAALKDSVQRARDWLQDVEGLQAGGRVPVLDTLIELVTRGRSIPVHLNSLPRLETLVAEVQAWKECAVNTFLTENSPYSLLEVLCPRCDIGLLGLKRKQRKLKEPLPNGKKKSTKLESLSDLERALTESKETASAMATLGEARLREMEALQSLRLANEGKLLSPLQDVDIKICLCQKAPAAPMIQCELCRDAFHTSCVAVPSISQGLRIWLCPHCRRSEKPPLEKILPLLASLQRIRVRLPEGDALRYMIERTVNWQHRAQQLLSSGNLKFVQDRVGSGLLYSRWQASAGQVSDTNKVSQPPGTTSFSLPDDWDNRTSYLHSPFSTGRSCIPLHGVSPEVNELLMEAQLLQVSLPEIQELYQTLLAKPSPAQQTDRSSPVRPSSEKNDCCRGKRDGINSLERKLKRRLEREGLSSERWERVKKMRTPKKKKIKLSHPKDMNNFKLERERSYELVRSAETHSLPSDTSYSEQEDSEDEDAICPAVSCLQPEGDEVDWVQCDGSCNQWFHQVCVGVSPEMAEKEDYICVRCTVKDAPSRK

Take `CCN(CC)CCOC(=O)C1(C2CCCCC2)CCCCC1`: the molecule was called inactive in assay [1], in assay [4], in [5], in assay [6], in [9] and in assay [10]. Also, the Potency entry in assay [2], in assay [3], in [7], in assay [8], in assay [11] and in assay [12] was “inactive” each time. The Potency result in assay [14] is “inactive”. Besides, the max response in [13] was -2.82%.

`CCN(CC)C(C)CN1c2ccccc2Sc2ccccc21` (stereo not drawn): the outcome in assay [1], in assay [5], in [6], in [9] and in assay [10] was inactive. In addition, the Potency result in assay [2], in [3], in [7], in [8] and in assay [14] was “inactive” in each case.

With `CC[C@H]1CN2CCc3cc(OC)c(OC)cc3[C@@H]2C[C@@H]1C[C@H]1NCCc2cc(OC)c(OC)cc21`, the outcome in [1], in assay [4], in assay [5], in [6] and in [10] was inactive. Besides, the Potency in assay [2] is 282 nM (active); in assay [3] it was 264 nM (active); in assay [15], 658 nM (active). In addition, the Potency result in [7], in [8] and in assay [14] was “inactive” in each case.

For the molecule `CNC(=O)Oc1ccc2c(c1)[C@]1(C)CCN(C)[C@@H]1N2C`, the outcome in assay [1], in assay [5], in assay [6], in [9] and in [10] was inactive. Besides, the Potency result in assay [2], in assay [3], in [7], in [8] and in [14] was “inactive” each time.

`C[C@]12C[C@H](O)[C@H]3[C@@H](CCC4=CC(=O)CC[C@@]43C)[C@@H]1CC[C@@H]2C(=O)CO`: the outcome in assay [1], in assay [5], in assay [6], in assay [9] and in assay [10] was inactive. Moreover, the Potency entry in [2], in assay [3], in assay [7], in assay [8] and in assay [14] was “inactive” each time.

With `NC(=O)c1ncn([C@@H]2O[C@H](CO)[C@@H](O)[C@H]2O)n1`, the outcome in [1], in assay [5], in assay [6], in [9] and in assay [10] was inactive. For the same molecule, the Potency entry in assay [2], in assay [3], in assay [15], in assay [7], in assay [8] and in assay [14] was “inactive” each time.

In the case of `CCCn1cnc2c1c(=O)n(CCCCC(C)=O)c(=O)n2C`, the call in assay [1], in [5], in assay [6], in assay [9] and in assay [10] was inactive. Also, the Potency result in assay [2], in assay [7], in assay [8] and in assay [14] was “inactive” in each case.

For `O=C1N=C(O)CN1/N=C/c1ccc(-c2ccc([N+](=O)[O-])cc2)o1`, the outcome in [1], in assay [5], in assay [6], in assay [9] and in [10] was inactive. For the same molecule, the Potency result in assay [2], in assay [3], in [7], in [8] and in assay [11] was “inactive” in each case. The max response in assay [13] is 30.6%. For the same molecule, in assay [14], the Potency was 14100 nM (active).

As to `CC(C)(C)c1onc(OCP(=O)(O)O)c1CC(N)C(=O)O` (stereo not drawn), the molecule was called inactive in assay [1] and in assay [9]. Besides, the Potency entry in [2], in [7], in assay [8] and in assay [14] was “inactive” each time.
